Data reported in the supplement of paper PMC9023506.
Where a name gives a salt, the structure may show the parent alone.

system: Danio rerio larvae (5 dpf); test: excitability to 1-s acoustic pulses, difference vs DMSO (percentage points (treated minus DMSO)); higher = more of the behaviour than the DMSO vehicle control; settings: 10 µM; exposure time: 3 h pre-incubation + 3 h imaging
Method: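 5-dpf wild-type zebrafish larvae were imaged in 96-well plates. They were treated with 190 Tocris FDA-approved drugs at 10 µM (1 µl/ml DMSO) for 3 h before and 3 h during imaging at 28.5 °C, 48 larvae per drug. Automated image analysis gave % time moving and optomotor responses. Values are drug group mean minus DMSO vehicle mean (n=844), in percentage points, for 10 behaviours.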

SMILES | excitability to 1-s acoustic pulses
C=CCN1C[C@H](C(=O)N(CCCN(C)C)C(=O)NCC)C[C@@H]2c3cccc4[nH]cc(c34)C[C@H]21 [Cabergoline] | 10
C=C1C[C@@H]2[C@H](CC[C@]3(C)C(=O)CC[C@@H]23)[C@@]2(C)C=CC(=O)C=C12 [Exemestane] | 11.5
N[C@@H]1C[C@H]1c1ccccc1 [Tranylcypromine hydrochloride] | 0.887
COc1cc2c(cc1OC)C1CC(=O)C(CC(C)C)CN1CC2 (configuration not stated) [Tetrabenazine] | 21.7
O=c1[nH]c2ccccc2n1C1CCN(CCCC(c2ccc(F)cc2)c2ccc(F)cc2)CC1 [Pimozide] | -3.54
CC(O)(CS(=O)(=O)c1ccc(F)cc1)C(=O)Nc1ccc(C#N)c(C(F)(F)F)c1 (configuration not stated) [Bicalutamide] | 3.69
COc1ccc(C(CN(C)C)C2(O)CCCCC2)cc1 (configuration not stated) [Venlafaxine hydrochloride] | 8.33
Cc1cccc([C@H](C)c2c[nH]cn2)c1C [Dexmedetomidine hydrochloride] | 8.78
CCN(C)C(=O)Oc1cccc([C@H](C)N(C)C)c1 [Rivastigmine tartrate] | 2.04
CC[C@@H](C(N)=O)N1CCCC1=O [Levetiracetam] | 1.84
CN1C[C@H](C(=O)N[C@]2(C)O[C@@]3(O)[C@@H]4CCCN4C(=O)[C@H](Cc4ccccc4)N3C2=O)C[C@@H]2c3cccc4[nH]cc(c34)C[C@H]21 [Dihydroergotamine mesylate] | 1.17
CC(C)C[C@H]1C(=O)N2CCC[C@H]2[C@]2(O)O[C@](NC(=O)[C@@H]3C=C4c5cccc6[nH]c(Br)c(c56)C[C@H]4N(C)C3)(C(C)C)C(=O)N12 [Bromocriptine mesylate] | 17.6
